Hits are enriched below; roughly 3.5% of the tested compounds scored in any of these assays.
ATG4B inh: blocks human ATG4B protease cleavage of LC3 substrate; Q9Y4P1; ATG4B cleavage of LC3-PLA2, NBD-HPC fluorescence, 1 h; inhibition, % at 8.33 µM; 0.51% of 340,000 active; in the data active means inhibition above about 40%
Target sequence (Q9Y4P1 whole entry, looked up): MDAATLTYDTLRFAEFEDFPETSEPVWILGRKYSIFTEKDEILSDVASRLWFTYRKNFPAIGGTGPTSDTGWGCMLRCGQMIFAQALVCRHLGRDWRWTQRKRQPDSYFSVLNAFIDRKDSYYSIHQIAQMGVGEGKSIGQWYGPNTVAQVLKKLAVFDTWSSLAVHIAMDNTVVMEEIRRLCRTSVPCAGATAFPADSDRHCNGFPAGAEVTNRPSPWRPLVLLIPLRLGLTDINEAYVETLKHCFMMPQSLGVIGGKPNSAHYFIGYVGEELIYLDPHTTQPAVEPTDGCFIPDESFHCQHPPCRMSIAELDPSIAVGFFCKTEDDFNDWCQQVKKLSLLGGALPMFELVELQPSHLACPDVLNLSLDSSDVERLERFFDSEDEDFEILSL
M1 ag: activates human CHRM1 receptor | P11229 | CHO-K1 hM1, Fluo-8 calcium fluorescence, agonist mode; 0% DMSO, 100% acetylcholine EC100 | 0.33% of 360,000 active | activation, % at 3 µM | AID 588814;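 active means activation above the run's mean compound activation plus 3 SD, cut at about 16% in these data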;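 further: peak over basal fluorescence ratio within a 140 s kinetic read after compound addition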
M1 antag: antagonists of human M1 muscarinic receptor; P11229; CHO-K1 hM1, Fluo-8 calcium fluorescence, ACh EC80 antagonist; inhibition, % at 3 µM; 1.3% of 360,000 active; AID 588852;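 active means percent inhibition above its own plate's cutoff, namely the mean of that plate's compound wells plus 3 SD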;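 further: peak over basal fluorescence ratio during 140 s after agonist addition; 0% = ACh EC80 plus DMSO and 100% = DMSO alone without agonist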
M1 PAM: human CHRM1 positive allosteric modulation | CHO-K1 hM1, Fluo-8 calcium fluorescence, ACh EC20; 0% = ACh EC20, 100% = maximal ACh | activation, % at 3 µM | AID 588819 | P11229 | 0.088% of 360,000 active; in the data active means activation above about 19%, passing the limit was not always enough
SKN-1 block: C. elegans SKN-1 inhibition; C. elegans VP596 Pgst-4::GFP/RFP ratio, acrylamide-induced, 24 h; inhibition, % at 21.8 µM; 0.49% of 360,000 active;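 active means interference check ratio from 0.5 to 1.5 plus GFP to RFP signal ratio inhibition reaching or exceeding a fixed threshold, cut at about 30% in these data, passing the limit was not always enough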
Myeloid diff 2: compounds promoting myeloid differentiation | 1% of 360,000 active | ER-HoxA9 myeloid progenitors, lysozyme-GFP differentiation, flow cytometry | AID 624256 | calls only at 10 µM;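 active means normalized GFP-positive differentiation at or above the plate's own cutoff, the solvent-only control mean plus 3 SD; inconclusive means no clear call, values can overlap the other calls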;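 further: cells exposed to compound for four days before flow analysis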
* hit, by the source's call; i = inactive; ? = inconclusive; · = not tested or not shown; + = active, no number.

SMILES | ATG4B inh | M1 ag | M1 antag | M1 PAM | SKN-1 block | Myeloid diff 2
COc1ccc(/C=C/C2=CC(C)(C)NC(=S)N2)cc1 | 1 | -8 | 7 | -11 | -4 | i
CSc1cc(-c2ccco2)oc1C(=O)c1ccco1 | -14 | -2 | 10 | -4 | 36* | i
COc1ccc(/C=C/C(=O)N(C)C2(C)CCS(=O)(=O)C2)cc1 (stereo not given) | 13 | -1 | -5 | 4 | 12 | i
C/C(=N\NS(=O)(=O)c1ccc(C)c([N+](=O)[O-])c1)c1cc2ccccc2o1 | -11 | -2 | 4 | 9 | -23 | +
CNc1ccccc1C(C)(C)c1cc(-c2cccc(OC)c2)no1 | 10 | -5 | 16 | -3 | 73 | +
COC(=O)c1cnc(Nc2nc(C(N)Cc3ccccc3)cs2)nc1C(F)(F)F (stereo not given) | · | 15 | -12 | 26* | -5 | i
COc1ccc(NC2=Nc3cccc4cccc2c34)cc1 | -15 | 19* | 7 | -12 | 11 | i
OC(c1cccc(Cl)c1)c1nccc2ccccc12 (stereo not given) | -4 | -5 | -5 | 7 | 9 | i
COC(=O)c1c(NC(=O)c2ccc(OC(C)C)cc2)sc2c1CC(C)(C)NC2(C)C | 4 | -7 | 2 | -2 | -4 | +
O=C(Nc1ccc(N2CCCCC2)c(Cl)c1)c1cccnc1 | -5 | -6 | 2 | -3 | 23 | +
COc1cc(OC)c(S(=O)(=O)NC(C)C)cc1S(=O)(=O)NC(C)C | 9 | -6 | 7 | 4 | -2 | i
CCOC(=O)C1CCCN(Cc2ccc(O)c(OC)c2)C1 (stereo not given) | -10 | 23* | 1 | 0 | -7 | i
Cc1ccc(-c2cn(-c3ccccc3)c3[n+]2CCCS3)cc1 | -9 | -4 | 40 | -22 | -9 | i
COc1cccc(CC2(CO)CCN(CC3=CC[C@H]4C[C@@H]3C4(C)C)CC2)c1 | 0 | -6 | 36* | -24 | 3 | i
CCc1cc(C(=O)OCC(=O)N2CCC(c3ccccc3)=N2)sc1C | -1 | -6 | 48* | -22 | 6 | i
O=C(CSc1ccc(Cl)cc1)Nn1cnnc1 | 6 | -3 | 0 | 1 | 3 | +
COC1=C(N)C(=O)c2nc(-c3nc(C(=O)O)c(C)c(-c4ccc(OC)c(OC)c4O)c3N)ccc2C1=O | 69* | · | · | · | · | ·
CSc1nc(N)nc2c1ncn2CC(=O)N1CCN(Cc2c(C)cc(C)cc2C)CC1 | -4 | -2 | 29 | -17 | 12 | i
C[C@]12CCC(=O)CC1CCC1C2CC[C@@]2(C)C1CC[C@@]21CCO1 (stereo not given in full) | 7 | -5 | -4 | 0 | 16 | +
Cc1ccc(NC(=O)CCNC(=O)c2ccc(Br)cc2)cc1S(=O)(=O)N1CCCCCC1 | -5 | -5 | -2 | 4 | 10 | i
C[C@H]1CN([C@@H](C)CO)C(=O)CCCn2nncc2CO[C@@H]1CN(C)Cc1ccncc1 | · | -6 | -8 | 1 | -22 | i
O=C(O)c1ccc(CNCc2cccc(OCc3ccc(F)cc3)c2)cc1 | -3 | -2 | -2 | 7 | 11 | i
c1ccc(-c2ccc(OCCCNC3CCCC3)cc2)cc1 | -2 | 0 | 36* | -29 | 55* | i
CN1CCC(OC(=O)COc2ccccc2)CC1 | -7 | -3 | 51* | -18 | 18 | i
CCOC(=O)c1ccccc1Cc1nc2ccccc2c(=O)[nH]1 | 12 | -8 | 98* | -26 | 3 | i
SMILES | ATG4B inh | M1 ag | M1 antag | M1 PAM | SKN-1 block | Myeloid diff 2
CC1(C)N=C(N)N=C(N)N1c1ccc(CCCCc2ccccc2)cc1 | · | -8 | 57* | -30 | -12 | i
COc1cccc(C(=O)N(Cc2cccs2)C2CCS(=O)(=O)C2)c1 (stereo not given) | -11 | 0 | 20 | -8 | 5 | i
CC(=NNC(=O)c1ccncc1)c1ccccc1O | 2 | -3 | -10 | 6 | 4 | ?
Cc1ccccc1Cc1c(C)nc2ncnn2c1C | -6 | -6 | 2 | 7 | 9 | i
CCNC(=S)NNC(=S)NCc1ccccc1 | -4 | -2 | 2 | -4 | 3 | i
COc1ccc(CN2C(=O)C(CC(=O)NCCCCc3ccccc3)CC(C(=O)N(C)C)=C2C)cc1 (stereo not given) | · | 53* | -9 | -17 | -2 | i
CCOC(=O)CN(C(=O)CNC(=O)c1cccs1)C(C(=O)NC1CCCCC1)c1cccs1 (stereo not given) | -5 | 10 | -7 | -1 | 46* | i
Cc1nnc2ccc(-c3ccc(NS(=O)(=O)c4ccc(F)cc4F)cc3)nn12 | -3 | 0 | -8 | 6 | 1 | i
CCOc1cc(/C=C/C(=O)Nc2ccc(C(=O)NCCN(CC)CC)cc2)ccc1OCC(C)C | 2 | -5 | 64* | -22 | -1 | i
CCNC(=O)C1(C)CCN(C(=O)c2ccc(N(C)C)cc2)C1 (stereo not given) | · | -3 | 7 | -6 | 6 | i
Nc1nc(Cl)cc(N2CCC(c3cc(-c4ccc(Cl)cc4)n[nH]3)CC2)n1 | -29 | 14 | 38* | -18 | 7 | i
N#Cc1ccc(C(=O)OCC(=O)N2CCCCCC2)cc1 | 7 | 11 | -1 | 17 | -7 | i
COc1ccc(C)c(-n2c(N)cc(=O)n(Cc3ccccc3)c2=O)c1 | -10 | -2 | -24 | 13 | -2 | i
CC(Sc1nc2ccccc2c(=O)n1CC1CCCO1)C(=O)N(C)c1ccccc1 (stereo not given) | -13 | -6 | -1 | -2 | 4 | i
O=C(NCc1ccc(C(F)(F)F)cc1)c1ccc(-c2ccc(F)c(F)c2)c2ccoc12 | · | -4 | -1 | -3 | -2 | i
NC1=NC[C@H](Cc2ccc(O)cc2)N1CCC12CC3CC(CC(C3)C1)C2 | -10 | -9 | 37* | -26 | 11 | i
CC1=C(C(=O)Nc2ccccc2)C(c2ccco2)C(C#N)=C(SCC(=O)OC(C)C)N1 (stereo not given) | -18 | -1 | 33* | -10 | 7 | i
C(/C=C/c1ccccn1)=C\c1ccccc1 | 2 | -5 | 9 | -1 | 64* | i
CCN(CC)C(=O)c1csc([C@@H]2O[C@H](CO)[C@H](O)[C@H](O)[C@H]2O)n1 | · | -3 | -10 | 4 | -1 | i
O=C(O)COc1ccccc1/C=N/NC(=O)CSc1nnc(SCc2ccccc2)s1 | 1 | -3 | -3 | -1 | 2 | i

Compound activity deposited in PubChem by several laboratories.
